These results are taken from PubChem BioAssay (NCI).

This is part of a sample that, as a whole, favours compounds with a hit. Of some 83,000 tested, about 20% had one in any assay.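 48-hour exposure, single concentration, 96-well plates; percent growth endpoint where 0 means no net growth. Active: below 10.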 Unmarked numbers belong to inactive results. The source made the active and inactive calls.

The subject of the assay is TK-10 renal. Description: NCI-60 one-dose screen, 48 h (100 = growth as untreated, 0 = no growth, -100 = all killed). The following applies: 10 µM unless noted.
`O=C(Nc1cccc(-c2nc(-c3ccc(NC(=O)c4cccnc4)cc3Cl)no2)c1)Nc1ccc(NC(=O)C2CC2)c(C(F)(F)F)c1`: the growth was -20.4% (active).
Regarding `O=C(Nc1ccc(-c2nc(-c3cccc(O)c3)c(-c3ccnc(Br)c3)[nH]2)cc1)c1ccccc1`, the growth was 49%.
As to `COc1ccccc1N1CCN(C2=NN=C(c3cccc(Cl)c3)c3ccccc3C2)CC1`, the growth was 27.8%.
The figure for `O=C(NNc1nc2cc(F)c(F)cc2n2cccc12)c1ncccn1` is 48.6%; for `O=C(CN1C(=O)CSC1=O)Nc1ccc(C(=O)/C=C/c2cc3ccccc3nc2Cl)cc1` it is 92.1%.
Regarding `O=C(C[n+]1ccnc2ccccc21)c1ccc(O)c(O)c1`, the growth was 43.1%.
In the case of `Cn1ccnc1C(=O)/C=C/c1ccc(C(=O)Nc2ccc(NC(=O)CCNC(=O)c3csc(Br)n3)cc2)cc1`, the growth is 89.7%.
For `COc1ccc(Oc2ccc(C3CC(c4cc(OC)c(OC)c(OC)c4)=NN3C(C)=O)cc2)cc1` (centres undefined) the value was 20%; for `O=C1/C(=C/c2ccccc2[N+](=O)[O-])Oc2ccc(O)cc21`, 99.1%.
Consider `O=c1c2ccccc2nc(COc2ccccc2)n1/N=C/C=C/c1ccccc1`, for which the growth was 106%.
In the case of `C#C[C@]1(O)CC[C@H]2[C@@H]3CC=C4c5sc(C6CC6)nc5CC[C@]4(C)[C@H]3CC[C@@]21C`, the growth is 124%.
For `Cc1ccc(S(=O)(=O)N/N=C/c2cn(-c3ccc(F)cc3)nc2-c2ccc(S(C)(=O)=O)cc2)cc1` the value was 103%; for `C#C[C@]1(O)CC[C@H]2[C@@H]3CC=C4c5sc(-c6ccccn6)nc5CC[C@]4(C)[C@H]3CC[C@@]21C`, 104%; for `CCOC(=O)c1c(NC(=O)c2cccc(C(F)(F)F)c2)sc2c(CN3CCN(C)CC3)c(O)ccc12`, -52.7% (active).
As to `CCOC(=O)Nc1ccc(-c2nc(-c3cccc(O)c3)c(-c3ccnc(Br)c3)[nH]2)cc1`, the growth was 41.9%.
For the compound `COc1ccc(NS(=O)(=O)c2ccc(-c3cnc(C4CC4)o3)cc2)cc1Cl`, the growth was 69%.
The figure for `O=S(=O)(Nc1ccc(I)c(Cl)c1)c1ccc(-c2cnc(C3CC3)o2)cc1` is 53.3%; for `O=S(=O)(Nc1ccc2c(c1)OC(F)(F)O2)c1ccc(-c2cnc(C3CC3)o2)cc1` it is 84.3%; for `O=C(CN1CCN(c2cc(=O)n(-c3ccccc3)c3ccccc23)CC1)Nc1ccc([N+](=O)[O-])cc1` it is 93.3%.
The figure for `CN(c1ccc(Cl)cc1)S(=O)(=O)c1ccc(-c2cnc(C3CC3)o2)cc1` is 75.8%; for `O=C(/C=C/c1cn(-c2ccccc2)nc1-c1ccc(Cl)cc1)c1cc2ccccc2oc1=O` it is 113%; for `O=C1C[C@@H](c2ccccc2)Oc2c(Cc3ccccc3O)c(O)c(Cc3cc(Cc4cc(Cc5ccccc5O)ccc4O)ccc3O)c(O)c21` it is 147%.
The figure for `CCC(CC)N1C(=O)/C(=c2\sc3n(c2=O)C2C(NN=3)N(CC)C(=O)N2CC)c2ccccc21` (centres undefined) is 86.5%; for `COC(=O)Nc1ccc(-c2nc(-c3cccc(O)c3)c(-c3ccnc(Br)c3)[nH]2)cc1` it is 73.5%; for `CC(=O)Nc1ccc(NC(=O)Nc2cccc(-c3nc(-c4ccc(NC(=O)c5cccs5)cc4Cl)no3)c2)cc1C(F)(F)F` it is -32.7% (active).
`O=S(=O)(Nc1cc(Cl)cc(Cl)c1)c1ccc(-c2cnc(C3CC3)o2)cc1`: the growth was 76.1%.
As to `CC(=O)Nc1ccc(NC(=O)Nc2cccc(-c3nc(-c4ccc(NC(=O)c5cccnc5)cc4Cl)no3)c2)cc1C(F)(F)F`, the growth is -31.7% (active).
For the compound `O=C(Nc1cccc(-c2nc(-c3ccc(NC(=O)c4cccs4)cc3Cl)no2)c1)Nc1ccc(NC(=O)C2CC2)c(C(F)(F)F)c1`, the growth was -28.2% (active).
As to `CN1C(=O)N(C)C2Nn3c(s/c(=C\c4ccccn4)c3=O)=NC21` (centres undefined), the growth is 111%.
